In PubChem BioAssay (NCATS):
Inconclusive results are not listed. The source made the active and inactive calls. Unless noted, calls follow the shape of the dose curve; as a rule, active = well fitted curve in either direction with a large enough effect (not every such curve was filed as active); inconclusive = small, poorly fitted or top-dose-only effect, or another doubt; inactive = flat fitted curve, though single readings scatter.

Columns and labels:
[1] = molecular target: Lysosomal acid glucosylceramidase (Homo sapiens) (UniProt P04062); assay: Glucocerebrosidase-p2 (AID 348; in the data active = potency below about 10 µM; also: potency is read from the fitted curve at half-maximal effect); conditions: purified GBA, blue fluorogenic substrate, 40 min
Lysosomal acid glucosylceramidase (Homo sapiens), sequence (P04062 whole entry, looked up): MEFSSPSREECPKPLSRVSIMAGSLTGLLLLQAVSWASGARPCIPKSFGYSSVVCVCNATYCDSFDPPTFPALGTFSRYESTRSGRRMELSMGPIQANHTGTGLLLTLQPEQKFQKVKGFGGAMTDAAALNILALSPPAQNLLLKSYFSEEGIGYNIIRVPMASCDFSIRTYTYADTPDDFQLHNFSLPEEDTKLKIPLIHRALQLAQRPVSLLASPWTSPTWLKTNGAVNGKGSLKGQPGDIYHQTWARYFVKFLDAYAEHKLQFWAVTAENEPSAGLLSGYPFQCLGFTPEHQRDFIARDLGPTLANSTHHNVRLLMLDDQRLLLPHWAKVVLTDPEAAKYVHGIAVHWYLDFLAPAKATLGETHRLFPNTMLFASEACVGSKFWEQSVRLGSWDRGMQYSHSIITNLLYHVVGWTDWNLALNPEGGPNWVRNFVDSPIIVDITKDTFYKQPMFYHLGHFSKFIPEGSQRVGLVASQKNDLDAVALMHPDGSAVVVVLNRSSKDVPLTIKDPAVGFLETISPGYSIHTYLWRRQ
Summary of the method: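 Normal human glucocerebrosidase (0.2 nM) with blue fluorogenic substrate (80 uM final) in citrate/phosphate pH 5.9 with 10mM sodium taurocholate, 0.01% tween-20; 40 min RT, NaOH/glycine stop; fluorescence Ex 365/Em 440; AC50 from a titration from 0.6 nM upwards.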

[2] = AP1 Signaling Pathway (AID 357); conditions: ME-180 AP-1-bla reporter, EGF-induced, beta-lactamase ratio, 5 h; at 7.69 µM (top of the series) unless noted;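 also: ME-180 reporter cells stimulated with EGF at its EC50 level; % is scaled to controls: 0 for no effect and ±100 for the full control effect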
Summary of the method: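 Modulation of EGF-driven AP-1 transcription was assessed with a beta-lactamase reporter in ME-180 cells. Compound and EC50 EGF were co-incubated 5 hours at 37 °C before 2.5-hour CCF4 loading at room temperature and dual-emission reading.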

[3] = molecular target: Cytochrome P450 1A2 (Homo sapiens) (UniProt P05177); assay: p450-cyp1a2 (AID 410; calls by dose curve; also: potency is read from the fitted curve at half-maximal effect;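 as to activity change, negative = inhibition: -100% = full effect of reference inhibitor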); conditions: recombinant CYP1A2, luciferin-ME demethylation, luminescence; series mostly up to 11.4 µM
Cytochrome P450 1A2 (Homo sapiens), sequence (P05177 whole entry, looked up): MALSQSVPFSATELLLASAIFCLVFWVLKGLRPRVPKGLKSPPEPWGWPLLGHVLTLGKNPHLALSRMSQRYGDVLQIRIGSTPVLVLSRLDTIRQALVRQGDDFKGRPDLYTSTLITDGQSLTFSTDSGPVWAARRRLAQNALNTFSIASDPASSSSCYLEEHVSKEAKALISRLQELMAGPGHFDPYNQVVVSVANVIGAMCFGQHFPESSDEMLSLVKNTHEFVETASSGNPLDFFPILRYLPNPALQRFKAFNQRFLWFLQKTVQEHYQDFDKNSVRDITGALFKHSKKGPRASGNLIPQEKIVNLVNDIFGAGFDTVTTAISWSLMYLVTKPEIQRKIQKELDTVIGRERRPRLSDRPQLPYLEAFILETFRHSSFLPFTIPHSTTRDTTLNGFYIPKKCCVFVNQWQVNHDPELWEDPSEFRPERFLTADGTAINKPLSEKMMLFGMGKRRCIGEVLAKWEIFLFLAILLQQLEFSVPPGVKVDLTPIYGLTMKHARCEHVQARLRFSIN
Summary of the method: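 Read-out is luminescence from luciferin produced by CYP1A2 demethylation of Luciferin-ME (100uM, at Km). Detection reagent stopped the 60 min NADPH-dependent reaction; signals were normalized to 57 uM furafylline.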

[4] = NFAT Signaling Pathway (AID 444); conditions: Jurkat NFAT-bla M1, carbachol, beta-lactamase ratio, 5 h; at 7.69 µM (top of the series) unless noted;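 also: carbachol stimulus at about its EC50 of 1 µM final; % is scaled to controls: 0 for no effect and ±100 for the full control effect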
Summary of the method: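 Jurkat cells with NFAT-driven β-lactamase reporter and co-expressed M1 receptor, stimulated with carbachol (final 1 uM, ~EC50), compound titration, 5 h at 37 °C. CCF4 loaded 1 h at RT; 460/530 nm ratio gave %activity and AC50.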

[5] = Stat Signaling Pathway (AID 446); conditions: ME-180 (cervical carcinoma) SIE beta-lactamase reporter, IL-6 stimulated, 5 h; at 7.69 µM (top of the series) unless noted;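 also: ME-180 cervical cancer cells given 40 pM IL-6 alongside compound; SIE-controlled beta-lactamase reporter measured as 460/530 nm FRET emission ratio; % is scaled to controls: 0 for no effect and ±100 for the full control effect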
Summary of the method: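 Normalization used AC90 stimulation (300 pM IL-6) and AC90 inhibition (125 nM pan-JAK inhibitor at 40 pM IL-6). The underlying signal is SIE-driven beta-lactamase in ME-180 cells after 5 h IL-6 exposure with compound.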

[6] = molecular target: Glucocorticoid receptor (Homo sapiens) (UniProt P04150); assay: GR-GFP Redistribution (AID 450;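 active = compounds whose dose series gives a full or clear partial fitted curve of increased nuclear translocation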; also: potency is read from the fitted curve at half-maximal effect); conditions: U2OS GR-GFP nuclear translocation, laser cytometry, 2 h
Glucocorticoid receptor (Homo sapiens), sequence (P04150 whole entry, looked up, the tested form may be a part): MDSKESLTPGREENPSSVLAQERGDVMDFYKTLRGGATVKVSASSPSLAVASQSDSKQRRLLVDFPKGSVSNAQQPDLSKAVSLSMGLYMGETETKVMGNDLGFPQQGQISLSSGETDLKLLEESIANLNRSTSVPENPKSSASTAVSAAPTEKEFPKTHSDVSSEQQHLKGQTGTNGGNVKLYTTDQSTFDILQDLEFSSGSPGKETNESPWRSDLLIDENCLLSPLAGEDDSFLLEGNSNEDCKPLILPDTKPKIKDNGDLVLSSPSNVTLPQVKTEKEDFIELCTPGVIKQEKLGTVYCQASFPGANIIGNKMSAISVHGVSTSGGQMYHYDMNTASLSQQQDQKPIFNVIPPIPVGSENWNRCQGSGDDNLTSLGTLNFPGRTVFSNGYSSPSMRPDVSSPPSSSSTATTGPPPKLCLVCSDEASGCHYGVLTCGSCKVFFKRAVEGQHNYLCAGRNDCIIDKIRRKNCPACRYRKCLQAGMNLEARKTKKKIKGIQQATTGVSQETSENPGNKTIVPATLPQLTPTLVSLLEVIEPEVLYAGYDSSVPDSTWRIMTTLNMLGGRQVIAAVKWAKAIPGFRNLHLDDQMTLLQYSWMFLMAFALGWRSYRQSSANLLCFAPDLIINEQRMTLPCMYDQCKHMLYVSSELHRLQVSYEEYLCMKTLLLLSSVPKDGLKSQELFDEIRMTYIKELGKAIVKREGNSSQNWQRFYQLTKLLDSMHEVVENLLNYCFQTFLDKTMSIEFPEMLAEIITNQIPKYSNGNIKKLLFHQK

[7] = molecular target: Glucocorticoid receptor (Homo sapiens) (UniProt P04150); assay: GR-EFC Redistribution (AID 451; calls by dose curve; also: potency is read from the fitted curve at half-maximal effect); conditions: CHO-K1 GR-EFC translocation, beta-gal luminescence, 2 h
Summary of the method: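 CHO-K1 cells expressing nuclear EA and GR-ED fragments of b-gal; compounds titrated up to 46 uM final, 2 h at 37 C. GR nuclear translocation read as complemented b-gal luminescence after 1 h RT detection.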

[8] = molecular target: Mitogen-activated protein kinase 10 (Mus musculus) (UniProt Q61831); assay: JNK3 AlphaScreen Assay (AID 530); conditions: JNK3 lysate, c-Jun phosphorylation; series mostly up to 11.4 µM;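 also: kinase came from lysate of stimulated human HepG2 cells; signal reports phosphorylation of biotinylated GST-cJun 1-79 at Ser73 with 10 µM ATP; % is scaled to controls: 0 for no effect and ±100 for the full control effect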
Summary of the method: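 HepG2 lysate (IL-1b/TNFa pre-activated) + biotin-GST-cJun 1-79 + anti-pSer73 cJun; cpd titration, 15 min RT; ATP 10 uM start; Tris pH 7.6, MgCl2, DTT, vanadate; beads in EDTA buffer; AlphaScreen.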

[9] = molecular target: 3',5'-cyclic-AMP phosphodiesterase 4B (Homo sapiens) (UniProt Q07343); assay: qHTS Assay for Inhibitors of PDE-IV (AID 607; active = well fitted activation curve with a large enough effect in the main read-out, with a control signal flat, not every such curve was filed as active; also: % of control where 0% means no effect); conditions: HEK293 ACTOne CNG channel cells, membrane potential fluorescence; series mostly up to 22.9 µM
3',5'-cyclic-AMP phosphodiesterase 4B (Homo sapiens), sequence (Q07343 whole entry, looked up): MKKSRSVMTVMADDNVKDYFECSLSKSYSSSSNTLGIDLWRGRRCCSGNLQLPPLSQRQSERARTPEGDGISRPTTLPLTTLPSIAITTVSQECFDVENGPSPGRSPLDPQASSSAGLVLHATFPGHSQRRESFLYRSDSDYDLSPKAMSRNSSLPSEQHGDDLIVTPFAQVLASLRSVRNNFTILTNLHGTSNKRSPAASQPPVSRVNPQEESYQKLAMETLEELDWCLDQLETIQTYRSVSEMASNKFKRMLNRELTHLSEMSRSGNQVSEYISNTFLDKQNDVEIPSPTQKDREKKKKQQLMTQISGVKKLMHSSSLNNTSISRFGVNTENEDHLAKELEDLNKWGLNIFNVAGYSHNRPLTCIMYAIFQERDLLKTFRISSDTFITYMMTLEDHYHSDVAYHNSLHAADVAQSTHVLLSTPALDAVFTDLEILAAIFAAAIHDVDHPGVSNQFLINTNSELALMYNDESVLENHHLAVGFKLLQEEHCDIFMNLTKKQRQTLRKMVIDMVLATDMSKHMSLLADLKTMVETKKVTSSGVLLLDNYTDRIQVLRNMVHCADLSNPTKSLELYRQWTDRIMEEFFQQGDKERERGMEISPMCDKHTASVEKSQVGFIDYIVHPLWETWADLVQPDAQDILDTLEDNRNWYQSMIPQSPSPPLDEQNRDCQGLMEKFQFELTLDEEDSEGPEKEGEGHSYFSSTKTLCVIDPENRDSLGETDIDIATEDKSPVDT
Summary of the method: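 HEK293 ACTOne cells with CNG channel (1000/well), endogenous PDE4; membrane potential dye, compounds up to 22.9 uM final. Fluorescence Ex 535/Em 590; RO 20-1724 (100 uM final) as reference.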

Clc1ccc2c(NCCNc3ccnc4cc(Cl)ccc34)ccnc2c1
active: Potency [3] 5.01 µM
inactive: Potency [1] > 11.4 µM | activity change, negative = inhibition [2] -4.82% | activity change, negative = inhibition [4] 4.01% | activity, negative = inhibition [5] 9.24% | Potency [6] > 46 µM | Potency [7] > 9.22 µM | Potency [8] | Potency [9]

Cc1cc2ccc(OC(=O)c3ccc(N=C(N)N)cc3)cc2oc1=O
inactive: Potency [1] > 11.4 µM | activity change, negative = inhibition [2] 5.35% | activity change, negative = inhibition [4] -22.4% | activity, negative = inhibition [5] -1.77% | Potency [6] > 46 µM | Potency [7] > 9.22 µM | Potency [8] | Potency [9]
active: Potency [3] 2.51 µM

O=C(O)c1cccc(OCCO)c1
inactive: Potency [1] > 11.4 µM | activity change, negative = inhibition [2] 7.9% | Potency [3] | activity change, negative = inhibition [4] -28.1% | activity, negative = inhibition [5] 13.6% | Potency [6] > 46 µM | Potency [7] > 9.22 µM | Potency [8] | Potency [9]

Cn1ccnc1C[C@@](C)(O)c1ccccc1
inactive: Potency [1] > 11.4 µM | activity change, negative = inhibition [2] 7.99% | Potency [3] | activity change, negative = inhibition [4] 2.18% | activity, negative = inhibition [5] 8.21% | Potency [6] > 46 µM | Potency [7] > 9.22 µM | Potency [8] | Potency [9]

NNC(=O)[C@@H](O)[C@H](O)[C@H](O)CO
inactive: Potency [1] > 11.4 µM | activity change, negative = inhibition [2] 2.85% | Potency [3] | activity change, negative = inhibition [4] 10.5% | activity, negative = inhibition [5] 2.62% | Potency [6] > 46 µM | Potency [7] > 9.22 µM | Potency [8] | Potency [9]

NCCc1nc(-c2nc(C(=O)O)cs2)cs1
inactive: Potency [1] > 11.4 µM | activity change, negative = inhibition [2] -1.29% | Potency [3] | activity change, negative = inhibition [4] -25.9% | activity, negative = inhibition [5] -10% | Potency [6] > 46 µM | Potency [7] > 9.22 µM | Potency [8] | Potency [9]

CC[C@](N)(C(=O)O)C(C)C
inactive: Potency [1] > 11.4 µM | activity change, negative = inhibition [2] 6.23% | Potency [3] | activity change, negative = inhibition [4] -9.09% | activity, negative = inhibition [5] -6.84% | Potency [6] > 46 µM | Potency [7] > 9.22 µM | Potency [8] | Potency [9]

CCC[C@H](Sc1nc(N)nc2nc[nH]c12)C(=O)O
inactive: Potency [1] > 11.4 µM | activity change, negative = inhibition [2] -8.03% | Potency [3] | activity change, negative = inhibition [4] -19.8% | activity, negative = inhibition [5] 6.16% | Potency [6] > 46 µM | Potency [7] > 9.22 µM | Potency [8] | Potency [9]

Cc1cc(Cc2c(C)c(C)c(Cc3cc(C)cc(C(C)(C)C)c3O)c(C)c2C)c(O)c(C(C)(C)C)c1
inactive: Potency [1] > 11.4 µM | activity change, negative = inhibition [2] -8.57% | activity change, negative = inhibition [3] 5% [at 2.29 µM] | activity change, negative = inhibition [4] 14.4% | activity, negative = inhibition [5] 6.62% | Potency [6] > 46 µM | Potency [7] > 9.22 µM | Potency [8] | Potency [9]

O=C(CCN1CCOCC1)Nc1ccc(F)cc1F
inactive: Potency [1] > 11.4 µM | activity change, negative = inhibition [2] -2.63% | Potency [3] | activity change, negative = inhibition [4] 13.2% | activity, negative = inhibition [5] 8.47% | Potency [6] > 46 µM | Potency [7] > 9.22 µM | Potency [8] | Potency [9]

O=C(O)c1ccc([N+](=O)[O-])c(P(=O)(O)O)c1
inactive: Potency [1] > 11.4 µM | activity change, negative = inhibition [2] -2.71% | Potency [3] | activity change, negative = inhibition [4] 12.7% | activity, negative = inhibition [5] -0.293% | Potency [6] > 46 µM | Potency [7] > 9.22 µM | Potency [8] | Potency [9]

NCCSCCc1ccccc1
active: Potency [3] 5.01 µM
inactive: Potency [1] > 11.4 µM | activity change, negative = inhibition [2] -3.04% | activity change, negative = inhibition [4] 3.22% | activity, negative = inhibition [5] 4.42% | Potency [6] > 46 µM | Potency [7] > 9.22 µM | Potency [8] | Potency [9]

O=c1[nH]cc(CS(=O)(=O)Cc2c[nH]c(=O)[nH]c2=O)c(=O)[nH]1
inactive: Potency [1] > 11.4 µM | activity change, negative = inhibition [2] -0.933% | Potency [3] | activity change, negative = inhibition [4] 1.47% | activity, negative = inhibition [5] 0.704% | Potency [6] > 46 µM | Potency [7] > 9.22 µM | Potency [8] | Potency [9]

Cn1c(=O)c2c(ncn2CN2CCN(Cn3cnc4c3c(=O)n(C)c(=O)n4C)CC2)n(C)c1=O
inactive: Potency [1] > 11.4 µM | activity change, negative = inhibition [2] -1.04% | activity change, negative = inhibition [3] -18.2% [at 2.29 µM] | activity change, negative = inhibition [4] 7.2% | activity, negative = inhibition [5] 2.15% | Potency [6] > 46 µM | Potency [7] > 9.22 µM | Potency [8] | Potency [9]

NC(Cc1ccccc1)=NCC(=O)O
inactive: Potency [1] > 11.4 µM | activity change, negative = inhibition [2] 2% | Potency [3] | activity change, negative = inhibition [4] -0.213% | activity, negative = inhibition [5] -4.46% | Potency [6] > 46 µM | Potency [7] > 9.22 µM | Potency [8] | Potency [9]

C/C(=N/NS(=O)(=O)c1ccc(C)cc1)P(=O)(O)O
inactive: Potency [1] > 11.4 µM | activity change, negative = inhibition [2] 1.2% | Potency [3] | activity change, negative = inhibition [4] 7.41% | activity, negative = inhibition [5] 6.08% | Potency [6] > 46 µM | Potency [7] > 9.22 µM | Potency [8] | Potency [9]
